# According to ChEMBL document CHEMBL3988442, “University of Dundee, Small-Polar-MMV Screening Library” (2021):
# The campaign covered roughly 48,000 compounds. About 13,000 (27%) showed an effect of 50% or more. The list shows a part of the results.
# Test system: Wolbachia pipientis
# Assay: Anti-Wolbachia Cell-Based Screen
# Format: functional
# Design: scale not given: in the data most compounds retested in dose-response had high values
# Settings: 5 µM
row,Structure (SMILES),Percent Effect
1,OCCN(Cc1cccnc1)c1cnc2ccccc2n1,-10.33%
2,COc1ccc(CN(Cc2ccccn2)Cc2cncn2C)cc1.O=C(O)CC(O)(CC(=O)O)C(=O)O,130.6%
3,COc1ccsc1C(=O)Nc1cc(Cl)c(=O)n(C)c1,-0.9546%
4,CC(=O)c1ccc(Cl)c(Cl)c1OCC(=O)NC(N)=O,29.22%
5,CNc1cc(CNC(=O)c2ccncc2)nc(-c2ccncc2)n1,109.4%
6,O=C(O)CC[C@@H]1CN(c2ncccc2F)CC[C@@H]1N1CCOCC1,1.489%
7,O=S(=O)(Nc1ccon1)c1cc(Cl)cc2c1OCC2,4.815%
8,c1ccc(-c2n[nH]c(CCNc3nnc(C4CCC4)o3)n2)cc1,-23.29%
9,O=C(NCCC(O)c1cccs1)c1ccco1 (stereo not drawn),-4.816%
10,COc1cccc(-n2c(C)cc(C(=O)NS(C)(=O)=O)c2C)c1,-4.667%
11,CC1(C)CC(NC(=O)c2cnn(-c3ccccc3F)c2N)CC(C)(C)N1,151.8%
12,O=C(O)C1(n2ccc(-c3ccco3)n2)CCN(Cc2ccsc2)CC1,105.5%
13,Cn1ccnc1C1CCCN(C(=O)c2ccc3nccnc3c2)C1 (stereo not drawn),95.06%
14,O=C(Cc1cccs1)NCC(=O)Nc1cn[nH]c1,-3.119%
15,C[C@H](NC(=O)c1cccc(CCC(C)(C)O)c1)C(N)=O,-11.41%
16,Nc1nccnc1C(=O)N(Cc1ccccc1O)CC1CCCO1 (stereo not drawn),-11.08%
17,Cc1noc(C2CCN(Cc3cc(=O)n(C)c(=O)n3C)CC2)n1,2.603%
18,CNc1nc(C)c(C(=O)NCC(C)(C)N2CCCCC2)s1,51.74%
19,CC(C)c1nsc(N2CCc3sccc3C2)n1,-3.315%
20,CCN(CC)CCNC(=O)CCc1c(C)nn(-c2cccc(Cl)c2)c1C,114.7%
21,CSCCNC(=O)c1coc(COc2ccc(F)cc2)n1,-7.576%
22,CCCN1CCc2[nH]cnc2C12CCN(C(=O)CCn1cccn1)CC2,-44.41%

row,Structure (SMILES),Percent Effect
1,Cc1cc(CC2COCCN(CCc3ccccc3)C2)ncn1 (stereo not drawn),136.2%
2,CC(C)CNC(=O)N1CC[C@@H]2CN(Cc3cccnc3)S(=O)(=O)[C@@H]2CC1.O=C(O)C(F)(F)F,96.93%
3,Cc1ccc(C(=O)N2CC[C@H](N3CCOCC3)[C@H](CCCO)C2)cc1O,-3.81%
4,CN(C)C(=O)NC1COC2(CCN(Cc3ccco3)CC2)C1 (stereo not drawn),-11.16%
5,Clc1cncc(NCc2cccc(OCCN3CCOCC3)c2)n1,2.735%
6,Cc1cccc(CNC[C@H]2Cn3ccnc3CO2)n1,-11.54%
7,CCn1cc2c(n1)CN(S(=O)(=O)Cc1ccccc1)CC2COC (stereo not drawn),10.82%
8,CCC(C)(NCc1ncc(C(C)C)o1)c1nccs1 (stereo not drawn),-9.094%
9,CCCc1nncn1-c1cc(OC)ccc1OC,-4.578%
10,Cn1nc(COc2cncnc2)c2c1CCN(Cc1ccccn1)C2.O=C(O)C(F)(F)F,8.456%
11,CC(C)n1c(=O)c2sccc2n(CC(=O)Nc2cccc(Cl)c2)c1=O,121.3%
12,CC(=O)CCCC(=O)N(Cc1ccsc1)CC(C)C,-0.6388%
13,Cn1cc(C(O)CNC(=O)Nc2cc(F)ccc2-n2cccn2)cn1 (stereo not drawn),-4.933%
14,COCCCN1CCC(N(Cc2noc(C)n2)C(C)=O)C1 (stereo not drawn),116.1%
15,COc1ncccc1NC(=O)c1[nH]nc(C(C)C)c1Br,15.14%
16,CCCSc1ncccc1C(=O)NCc1ccc(N(C)C)cc1,112.3%
17,O=C(Cc1cnn(-c2ccccc2)n1)NC1CCOCC1,19.75%
18,CCC[C@H]1CN(C(=O)c2ccc3[nH]c(CO)nc3c2)C[C@@H]1N,98.53%
19,CC(C)c1cc(C(=O)N2Cc3ccccc3CC2C(=O)O)nn1C (stereo not drawn),14.25%
20,CC(OCC1CC1)C(=O)Nc1nccn1Cc1ccccc1 (stereo not drawn),-19.61%
21,CCN(CC)C1CCN(C(=O)NCc2c(C)noc2C)CC1,-4.062%
22,Cc1cc(C)n(C2CCCN(C(=O)CCc3nccs3)C2)n1 (stereo not drawn),95.16%

row,Structure (SMILES),Percent Effect
1,C1CCC(NCC2(N3CCOCC3)CCSC2)C1 (stereo not drawn),-110.3%
2,CC(C)c1cc(C(=O)N2C[C@H]3CC[C@@H]2CN(Cc2cccnc2)C3)no1,0.5633%
3,CC(=O)c1cccc(S(=O)(=O)NCC(C)(O)c2cccs2)c1 (stereo not drawn),1.748%
4,Cc1nn(C)c(C)c1CCC(=O)NCc1csc(N2CCCC2)n1,-4.027%
5,COc1ccccc1C1(CNc2cn[nH]c(=O)c2Cl)CCOCC1,-1.761%
6,CC(C)(C)OC(=O)N1CCN(C(=O)c2cnn3c2OCCC3)CC1,119.8%
7,O=C(NCc1nc[nH]n1)c1cc(COc2cccc(F)c2)[nH]n1,-19.41%
8,Cn1cc(NC(=O)NCc2ccsc2)ccc1=O,-5.862%
9,O=C(CCN1CCC(C(=O)c2cc(F)ccc2F)CC1)NC1CCCC1,-34%
10,COCC1CN(c2ncccn2)Cc2cnn(CC3CC3)c21 (stereo not drawn),112.4%
11,COc1c(C2CCCN2C(=O)c2ccnn2C)c(C)nn1C (stereo not drawn),-14.45%
12,Cn1cc(N2CCN(c3ccc(C#N)cc3F)CC2=O)cn1,-27.57%
13,CCCC(=O)N1CCC2(CC1)COC2,-43.8%
14,CC(Cc1ccco1)NC(=O)Nc1ccc(N2CCOCC2)nc1 (stereo not drawn),-10%
15,COc1ccccc1-n1cc(C(=O)NCCCn2ccnn2)cn1,105.8%
16,Cc1cc(-c2nn(C)c(Cl)c2CN2CCOC(C(=O)O)C2)no1 (stereo not drawn),-7.215%
17,Cc1cccnc1CSCCCNS(C)(=O)=O,-17.43%
18,CNC(=O)[C@@H]1[C@@H](OC(=O)Nc2ccccc2)C(=O)N(C)C12CCNCC2,89.46%
19,CC(C)n1cnnc1CCNCc1cn(CCC(N)=O)c2ccccc12,-8.335%
20,CNC(=O)C1CCCCN1C(=O)CCn1cnc2sccc2c1=O (stereo not drawn),2.602%
21,O=C1C[C@@H]2CCN(Cc3ccccc3)C[C@@H]2CCN1C1CCCCC1,-3.832%
22,N#Cc1cc(NC(=O)c2ccccc2)ccc1N1CCC(O)CC1,8.386%

row,Structure (SMILES),Percent Effect
1,CCNC(c1ccc(C)cc1)c1cccnc1 (stereo not drawn),100.9%
2,COCCCN(Cc1cc(O)nc2ccccc12)C(=O)NC(C)C,116.8%
3,CCCc1cc(C(=O)N2CCCC2c2cccnc2)[nH]n1 (stereo not drawn),15.07%
4,CCN(CC1CCCO1)C(=O)Nc1ccc(OC)c(C)c1 (stereo not drawn),118.7%
5,Cc1nc(N2CCOc3ccc(CO)cc3C2)c2nc(C)oc2n1,-3.074%
6,CC(C)Oc1ccc(CN2CCCC(N3CCCC3)C2)cc1CO (stereo not drawn),-11.2%
7,Cc1nn(C)cc1C(=O)N1C[C@H]2CC[C@@H]1CN(S(=O)(=O)N(C)C)C2,7.621%
8,Cc1ccoc1C(=O)N1CC[C@H]2[C@@H]1CCC(=O)N2c1cccnc1.O=C(O)C(F)(F)F,-7.796%
9,COc1ccc(CNC(=O)NCCc2csc(C)n2)cn1,78.6%
10,CCOC(C)c1noc(CN2CCN(c3ccncc3)CC2)n1 (stereo not drawn),-6.635%
11,Cc1ccc(CN(C)C(=O)CNC(C)(C)c2noc(C(C)(C)C)n2)o1,94%
12,Cn1cccc1CN1CCC2(CC1)CC(Oc1cccnc1)C2.O=C(O)C(F)(F)F.O=C(O)C(F)(F)F,9.854%
13,CN(C)C(=O)c1cccc(Nc2cnn(C)c2)c1,-3.903%
14,Fc1cnc(N2C[C@@H]3COC[C@]3(COc3ccccn3)C2)nc1.O=C(O)C(F)(F)F.O=C(O)C(F)(F)F,104.4%
15,Cc1cnccc1-c1cnn(CCNC(=O)c2ccncc2)c1C1CC1.Cl,189.5%
16,N#Cc1ccc(N2CCN(c3ncccn3)CC2)c(C(F)(F)F)c1,0.2646%
17,O=C(CNc1ccc(F)cc1OCC(F)(F)F)NCc1ccco1,-21.13%
18,CC(=O)N1CCN(Cc2ccc(Cl)c(F)c2)CC(O)C1 (stereo not drawn),3.004%
19,CN(C)c1nc2c(c(NCc3nnc4n3CCCCC4)n1)CCNC2,114.9%
20,Cn1cc(C(=O)NC(Cn2cccn2)C(C)(C)C)cn1 (stereo not drawn),91.75%
21,O=C(c1cccc(NCCO)c1)N1CCOCC1,0.9463%
22,CN(C)Cc1ccnc(NS(=O)(=O)CCc2ccccc2)c1,-12.88%

row,Structure (SMILES),Percent Effect
1,CC(C)=CCN1C[C@H]2CC[C@@H]1CN(C(=O)c1ccc3[nH]cnc3c1)C2,1.607%
2,O=C1c2c(O)cc(O)cc2O[C@@H](c2ccc(O)cc2)[C@@H]1O,0.6664%
3,COc1cccc(CNc2c(C)nn(C(C)C)c2C)c1.Cl,-5.673%
4,CC(C)NC(=O)CC(C)NCc1ccc(F)cc1Cl (stereo not drawn),10.92%
5,Cc1cccnc1NC(=O)C1CCCN1Cc1ccccc1 (stereo not drawn),28.43%
6,CC1CCCN(c2ccccc2OCC(=O)NC2CCOCC2)C1 (stereo not drawn),10.97%
7,Cn1ccc(C(=O)NCc2ccccc2CN2CCCC2)cc1=O,88.78%
8,CC1CCN(C(=O)CSCCN2CCOCC2)CC1,94.74%
9,COC[C@@]12CCO[C@@H]1CCN(C(=O)COc1ccccc1OC)C2,3.153%
10,CCn1cc(NC(=O)CN2CCC(Oc3ccc(F)cc3)CC2)c(C)n1.Cl,113.2%
11,CN1CCC(NC(=O)c2cc(F)cc(Cl)c2O)C1=O (stereo not drawn),115.3%
12,CC(Cn1ccnc1)NS(=O)(=O)c1ccc(F)c(Cl)c1 (stereo not drawn),-9.501%
13,COc1ccc2[nH]nc(CN3CCC(C(=O)N4CCCCC4)CC3)c2c1,-39.46%
14,CC(C)c1ccc(C2(C(=O)NCCS(N)(=O)=O)CCC2)cc1,-17.74%
15,CN(c1ncc(C(N)=O)cc1Cl)C1CCC(c2ccccc2)CC1 (stereo not drawn),-13.88%
16,O=C(c1cc[nH]n1)N1CC[C@@H]2CN(Cc3cccnc3)S(=O)(=O)[C@@H]2CC1,-2.568%
17,Cl.OC1(Cn2ccc3ncccc32)CCN(Cc2ccccc2F)CC1,103.8%
18,Cc1cc(C(=O)N2CCCC(C)C2)ccc1NCc1nc(C(C)C)no1 (stereo not drawn),111.7%
19,CC(C)N1CCC(CC(=O)NCC2OCCc3ccccc32)CC1 (stereo not drawn),-17.34%
20,COC(=O)C(NC(=O)C(C)C)c1cc(F)ccc1F (stereo not drawn),-7.207%
